# Results as given in ChEMBL document CHEMBL5606458, “ASAP - ZIKV NS2B-NS3 protease fluorescence single point” (2024).
# The campaign covered roughly 2,700 compounds. About 160 (5.9%) showed an effect of 50% or more. Many of the other results were omitted from the sample, so strong results are more common in it than they were.
# Molecular target: Nonstructural protein 3 (Zika virus) (UniProt A0A024AXB9)
# [1] = PRVABC59, Concentration 15.0 uM, Number of replicates 1.0
# [2] = PRVABC59, Concentration 50.0 uM, Number of replicates 1.0
# Sequence of Nonstructural protein 3 (Zika virus) (A0A024AXB9 as listed by the source): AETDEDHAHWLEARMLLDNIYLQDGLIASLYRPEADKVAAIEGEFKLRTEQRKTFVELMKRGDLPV
smiles,measurement,setting,value
O=C(Nc1ccc(Br)cc1O)c1cc(Cl)ccc1NS(=O)(=O)c1ccc(Oc2ccccc2Cl)cc1,inhibition,[1],58.9%
COc1ccc(-c2cc(NC(=O)c3cc(Cl)ccc3NS(=O)(=O)c3ccc(Oc4ccccc4Cl)cc3)[nH]n2)cc1,inhibition,[1],57.5%
Cc1ccc(NC(=O)c2cc(Cl)ccc2NS(=O)(=O)c2ccc(Oc3ccccc3Cl)cc2)cc1Br,inhibition,[1],43.3%
O=C(Nc1ccc(Br)c(C(F)(F)F)c1)c1cc(Cl)ccc1NS(=O)(=O)c1ccc(Oc2ccccc2Cl)cc1,inhibition,[1],29.1%
O=C(Nc1ccc(F)c(Br)c1)c1cc(Cl)ccc1NS(=O)(=O)c1ccc(Oc2ccccc2Cl)cc1,inhibition,[1],48.7%
COc1cc(NC(=O)c2cc(Cl)ccc2NS(=O)(=O)c2ccc(Oc3ccccc3Cl)cc2)ccc1Br,inhibition,[1],60.4%
CC(=O)Nc1ccc(NC(=O)c2cc(Cl)ccc2NS(=O)(=O)c2ccc(Oc3ccccc3Cl)cc2)c(C(F)(F)F)c1,inhibition,[1],23.4%
COc1ccc(NC(=O)c2cc(Cl)ccc2NS(=O)(=O)c2ccc(Oc3ccccc3Cl)cc2)cc1C(F)(F)F,inhibition,[1],51.3%
COc1cc(NC(=O)c2cc(Cl)ccc2NS(=O)(=O)c2ccc(Oc3ccccc3Cl)cc2)cc(OC)c1,inhibition,[1],24.1%
O=C(Nc1cccc(Cl)c1Br)c1cc(Cl)ccc1NS(=O)(=O)c1ccc(Oc2ccccc2Cl)cc1,inhibition,[1],25.4%
COc1ccc(Cl)c(NC(=O)c2cc(Cl)ccc2NS(=O)(=O)c2ccc(Oc3ccccc3Cl)cc2)c1,inhibition,[1],25.8%
O=C(Nc1cc(Br)ccc1F)c1cc(Cl)ccc1NS(=O)(=O)c1ccc(Oc2ccccc2Cl)cc1,inhibition,[1],24.4%
O=Cc1ccc(N2CCC(C(=O)Nc3ccc(-n4cccn4)cc3)CC2)cc1,inhibition,[2],21.4%
Cn1cc(NC(=O)c2ccccc2-c2ccc(C(=O)O)nc2)cn1,inhibition,"PRVABC59, Concentration 49.5 uM, Number of replicates 2.0, Standard deviation 2.4498358087391408 %",-1.15%
same,inhibition,"PRVABC59, Concentration 99.01 uM, Number of replicates 2.0, Standard deviation 1.6656005687321722 %",-0.876%
same,inhibition,"PRVABC59, Concentration 198.0 uM, Number of replicates 2.0, Standard deviation 2.3203289956835937 %",3.27%
O=C(NCCc1c[nH]c2cccnc12)[C@@]1(c2ccc(F)cc2)CCCNC1,inhibition,"PRVABC59, Concentration 49.5 uM, Number of replicates 2.0, Standard deviation 1.1099611949443484 %",2.3%
same,inhibition,"PRVABC59, Concentration 99.01 uM, Number of replicates 2.0, Standard deviation 0.8664361984862207 %",-0.092%
same,inhibition,"PRVABC59, Concentration 198.0 uM, Number of replicates 2.0, Standard deviation 1.4816570758007732 %",-1.42%
O=C(c1cc(Cl)ccc1NS(=O)(=O)c1ccc(Oc2ccccc2Cl)cc1)N1CCN(C(=O)[C@@H]2CCCO2)CC1,inhibition,[1],-3.32%
CC(C)c1cccc(C(C)C)c1NC(=O)C1CCN(c2ccc(C=O)cc2)CC1,inhibition,[2],22.1%
O=Cc1ccc(N2CCC(C(=O)N3CCC(Cc4ccccc4)CC3)CC2)cc1,inhibition,[2],24.7%
CNC(=O)[C@H]1CCN(S(=O)(=O)c2ccc(Oc3ccccc3Cl)cc2)C1,inhibition,"PRVABC59, Concentration 49.5 uM, Number of replicates 2.0, Standard deviation 2.3503648629811855 %",6.33%
same,inhibition,"PRVABC59, Concentration 99.01 uM, Number of replicates 2.0, Standard deviation 2.692773952478603 %",8.32%
same,inhibition,"PRVABC59, Concentration 198.0 uM, Number of replicates 2.0, Standard deviation 0.3043636351088153 %",5.71%
CC(=O)N1CCC(N(C)C(=O)c2cc(Cl)ccc2NS(=O)(=O)c2ccc(Oc3ccccc3Cl)cc2)CC1,inhibition,[1],11.3%
Cc1cc(CO)c2cccc(CC(=O)NCCc3ncc[nH]3)c2n1,inhibition,"PRVABC59, Concentration 49.95 uM, Number of replicates 2.0, Standard deviation 0.020358613704702253 %",12.5%
same,inhibition,"PRVABC59, Concentration 99.9 uM, Number of replicates 2.0, Standard deviation 0.02544995300481825 %",32.3%
O=C(Nc1ncc(Br)cc1O)c1cc(Cl)ccc1NS(=O)(=O)c1ccc(Oc2ccccc2Cl)cc1,inhibition,[1],55.3%
CCc1cc(Br)ccc1NC(=O)c1cc(Cl)ccc1NS(=O)(=O)c1ccc(Oc2ccccc2Cl)cc1,inhibition,[1],41.5%
O=C(Nc1cnc(Cl)c(Br)c1)c1cc(Cl)ccc1NS(=O)(=O)c1ccc(Oc2ccccc2Cl)cc1,inhibition,[1],23%
COc1cc(Br)ccc1NC(=O)c1cc(Cl)ccc1NS(=O)(=O)c1ccc(Oc2ccccc2Cl)cc1,inhibition,[1],56.4%
COc1cc(Cl)c(C)cc1NC(=O)c1cc(Cl)ccc1NS(=O)(=O)c1ccc(Oc2ccccc2Cl)cc1,inhibition,[1],22.4%
COc1ncc(NC(=O)c2cc(Cl)ccc2NS(=O)(=O)c2ccc(Oc3ccccc3Cl)cc2)cc1Br,inhibition,[1],67.3%
O=C(Nc1ncc(Br)nc1Cl)c1cc(Cl)ccc1NS(=O)(=O)c1ccc(Oc2ccccc2Cl)cc1,inhibition,[1],16.8%
COc1ncc(Br)cc1NC(=O)c1cc(Cl)ccc1NS(=O)(=O)c1ccc(Oc2ccccc2Cl)cc1,inhibition,[1],22.9%
O=C(Nc1ncc(F)cc1Br)c1cc(Cl)ccc1NS(=O)(=O)c1ccc(Oc2ccccc2Cl)cc1,inhibition,[1],23.4%
COc1ccc(CNC(=O)c2cc(Cl)ccc2NS(=O)(=O)c2ccc(Oc3ccccc3Cl)cc2)cc1F,inhibition,[1],26.5%
O=C(c1cc(Cl)ccc1NS(=O)(=O)c1ccc(Oc2ccccc2Cl)cc1)N1CCN(c2ncccn2)CC1,inhibition,[1],7.48%
O=Cc1ccc(N2CCC(C(=O)Nc3ccccc3I)CC2)cc1,inhibition,[2],24.9%
O=Cc1ccc(N2CCC(C(=O)Nc3ccc(Br)c(Cl)c3Cl)CC2)cc1,inhibition,[2],20.9%
CC(C)(C)N(C[C@H](O)c1ccc(O)c(CO)c1)C(=O)c1cc(Cl)ccc1NS(=O)(=O)c1ccc(Oc2ccccc2Cl)cc1,inhibition,[1],14.6%
COc1ccccc1OCCCN(C)C(=O)C1CCN(c2ccc(C=O)cc2)CC1,inhibition,[2],22.6%
CC(C)(COC(=O)c1cccc(F)c1)NC(=O)c1cc(N)cc(Cl)c1,inhibition,"PRVABC59, Concentration 49.5 uM, Number of replicates 2.0, Standard deviation 1.1247891306000573 %",3.45%
same,inhibition,"PRVABC59, Concentration 99.01 uM, Number of replicates 2.0, Standard deviation 1.4129417390724304 %",5.8%
same,inhibition,"PRVABC59, Concentration 198.0 uM, Number of replicates 2.0, Standard deviation 1.2082537148179389 %",9%
